From PubChem BioAssay (Tox21)
Records with an inconclusive call do not appear. Entries that show only a call come without a potency. Unmarked numbers belong to inactive results. Activity calls are given as the source filed them. Calls follow the shape of the dose curve; as a rule, active = well fitted inhibition curve with a large enough effect in the repeat runs; inconclusive = weak or mixed curves; inactive = no such curve, though single readings can be large or run the other way.

molecular target: Cytochrome P450 2C19 (Homo sapiens) (UniProt P33261); assay: Cytochrome P450 Family 2 Subfamily C Member 19 (CYP2C19) small molecule antagonists: luciferase reporter qHTS assay (AID 1671197); settings: P450-Glo CYP2C19 enzyme, luciferin luminescence, 1 h; series mostly up to 115 µM; also: nearly all actives have a fitted effect of over 65% in size
Sequence (P33261 whole entry, looked up): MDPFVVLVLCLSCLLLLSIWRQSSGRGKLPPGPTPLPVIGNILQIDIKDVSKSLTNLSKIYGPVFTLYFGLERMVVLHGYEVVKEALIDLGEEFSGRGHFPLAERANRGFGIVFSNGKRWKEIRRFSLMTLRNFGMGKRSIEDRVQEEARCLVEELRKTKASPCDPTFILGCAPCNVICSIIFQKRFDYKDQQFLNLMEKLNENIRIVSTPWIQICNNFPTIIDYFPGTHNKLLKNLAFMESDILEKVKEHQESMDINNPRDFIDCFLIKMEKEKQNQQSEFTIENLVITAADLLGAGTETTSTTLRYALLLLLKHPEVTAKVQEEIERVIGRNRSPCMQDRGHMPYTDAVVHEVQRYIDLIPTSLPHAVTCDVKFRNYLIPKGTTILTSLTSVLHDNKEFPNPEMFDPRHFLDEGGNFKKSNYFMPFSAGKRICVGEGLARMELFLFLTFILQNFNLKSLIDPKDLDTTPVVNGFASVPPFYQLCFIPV
Method in brief: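 Compounds were tested on CYP2C19 activity via proluciferin conversion to luciferin. The 37C, 1 h reaction followed NADPH addition; detection reagent stopped it.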
Potency is read from the fitted curve at half-maximal effect.

Structure (SMILES) | activity change, negative = inhibition | Potency
O=C(O)CN(CCN(CC(=O)O)CC(=O)O)CCN(CC(=O)O)CC(=O)O | 49.7% [at 23.6 µM] | 
CN1CCN(C2=Nc3cc(F)ccc3Cc3ccccc32)CC1 |  | inactive
Nc1ccc(Oc2ccc(N)c(N)c2)cc1 |  | 20 µM (active)
COc1cc2c(cc1N)oc1ccccc12 |  | 4.57 µM (active)
Nc1ccc2ccccc2c1S(=O)(=O)O |  | 40.7 µM (active)
NC(=O)NS(=O)(=O)c1ccc(Cl)cc1 |  | inactive
CCN(CCCc1ccccc1)CCCc1ccccc1 |  | 6.92 µM (active)
O=C(O)[C@@H](O)[C@H](O)[C@H](O)[C@@H](O)C(=O)O |  | inactive
CCOc1ccc(NS(=O)(=O)c2ccc(N)cc2)nn1 |  | 30.9 µM (active)
Cc1ccccc1C(=O)Nc1ccc(C(=O)N2CCCC(O)c3cc(Cl)ccc32)c(C)c1 (centres undefined) |  | inactive
CCCCCCn1c(=O)c2c(ncn2C)n(C)c1=O |  | 30.9 µM (active)
CC(C)c1ccccc1 |  | inactive
CCCc1c2oc(C(=O)O)cc(=O)c2cc2c(=O)cc(C(=O)O)n(CC)c12 |  | inactive
N#CSCC(=O)O |  | inactive
CC(C)CCCCCCc1ccc(OCCOCCO)cc1 |  | inactive
CCCCCCCCCC#N |  | inactive

Structure (SMILES) | activity change, negative = inhibition | Potency
CCc1nnc(NS(=O)(=O)c2ccc(N)cc2)s1 |  | inactive
CC(=O)O[C@H]1CC[C@@]2(C)C(=CC[C@@H]3[C@@H]2CC[C@]2(C)C(C(C)=O)=CC[C@@H]32)C1 |  | inactive
COc1ccc2nc(NC(=O)Nc3ccccc3)sc2c1 |  | 21.9 µM (active)
CCCCC(CC)COC(=O)COc1cc(Cl)c(Cl)cc1Cl (centres undefined) |  | 7.1 µM (active)
O=C1Nc2ccc([N+](=O)[O-])cc2C1=O |  | 5.63 µM (active)
Cc1nc(N)nc(N)c1-c1ccc(Cl)c(Cl)c1 |  | inactive
O=Cc1ccc(O)c(O)c1O |  | inactive
CC(C)OC(C)C |  | inactive
O=C(O[C@@H](C(=O)O)[C@@H](OC(=O)c1ccccc1)C(=O)O)c1ccccc1 |  | 45.6 µM (active)
Cc1ccc([N+](=O)[O-])c(N)c1 |  | 38.9 µM (active)
CCC(=O)c1ccc2c(c1)N(CCCN(C)C)c1ccccc1S2 |  | 11 µM (active)
CCCCCCCOC(=O)CCC |  | 79.6 µM (active)
OCc1c2ccccc2cc2ccccc12 |  | 35.7 µM (active)
CN(CCCN1c2ccccc2CCc2ccccc21)CC(=O)c1ccc(Cl)cc1 |  | 3.47 µM (active)
CCc1cc(Cl)c(OC)c(C(=O)NC[C@@H]2CCCN2CC)c1O |  | inactive
CCCCNC(=S)NCCCC |  | 79.6 µM (active)

molecular target: Cytochrome P450 2C9 (Homo sapiens) (UniProt P11712); assay: Cytochrome P450 Family 2 Subfamily C Member 9 (CYP2C9) small molecule antagonists: luciferase reporter qHTS assay (AID 1671198); settings: P450-Glo CYP2C9 enzyme assay, luciferin luminescence; series mostly up to 53 µM; also: nearly all actives have a fitted effect of over 50% in size
Sequence (P11712 whole entry, looked up): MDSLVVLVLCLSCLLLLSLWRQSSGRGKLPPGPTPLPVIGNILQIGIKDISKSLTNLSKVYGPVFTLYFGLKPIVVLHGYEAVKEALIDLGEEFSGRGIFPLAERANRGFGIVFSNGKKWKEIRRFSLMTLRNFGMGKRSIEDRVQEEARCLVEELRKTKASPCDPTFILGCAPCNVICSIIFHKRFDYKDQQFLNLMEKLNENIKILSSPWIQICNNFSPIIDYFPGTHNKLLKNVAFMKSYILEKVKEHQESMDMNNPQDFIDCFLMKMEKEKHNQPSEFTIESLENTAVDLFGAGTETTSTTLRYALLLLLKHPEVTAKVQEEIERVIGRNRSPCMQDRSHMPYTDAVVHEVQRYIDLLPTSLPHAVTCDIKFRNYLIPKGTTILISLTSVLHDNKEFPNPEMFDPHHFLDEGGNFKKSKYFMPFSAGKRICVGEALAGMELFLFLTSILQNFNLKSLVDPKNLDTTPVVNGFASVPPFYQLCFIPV
Method in brief: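 Enzyme-substrate mix preincubated with compound 10 min at room temperature; reaction started with NADPH regeneration solution, 1 h 37C. Luminescent luciferin product read after 20 min detection reagent.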

Structure (SMILES) | Potency
O=C(O)CN(CCN(CC(=O)O)CC(=O)O)CCN(CC(=O)O)CC(=O)O | inactive
CN1CCN(C2=Nc3cc(F)ccc3Cc3ccccc32)CC1 | inactive
Nc1ccc(Oc2ccc(N)c(N)c2)cc1 | 6.33 µM (active)
COc1cc2c(cc1N)oc1ccccc12 | 6.46 µM (active)
C[C@@H](N)C(=O)O | inactive
CCCCC(=O)O[C@]1(C(=O)CO)[C@H](C)C[C@H]2[C@@H]3CCC4=CC(=O)C=C[C@]4(C)[C@@]3(F)[C@@H](O)C[C@@]21C | 17.4 µM (active)
NC(=O)NS(=O)(=O)c1ccc(Cl)cc1 | inactive
CCN(CCCc1ccccc1)CCCc1ccccc1 | inactive
CCCS(=O)c1ccc2nc(NC(=O)OC)[nH]c2c1 (centres undefined) | inactive
O=C(O)[C@@H](O)[C@H](O)[C@H](O)[C@@H](O)C(=O)O | inactive
CCOc1ccc(NS(=O)(=O)c2ccc(N)cc2)nn1 | inactive
Cc1ccccc1C(=O)Nc1ccc(C(=O)N2CCCC(O)c3cc(Cl)ccc32)c(C)c1 (centres undefined) | 15.5 µM (active)
CCCCCCn1c(=O)c2c(ncn2C)n(C)c1=O | inactive
CC(C)c1ccccc1 | inactive
CCCc1c2oc(C(=O)O)cc(=O)c2cc2c(=O)cc(C(=O)O)n(CC)c12 | inactive
N#CSCC(=O)O | inactive

Structure (SMILES) | Potency
CCCCCCCCCC#N | inactive
C=CCc1cc(OC)c(O)c(C(=O)NCCO)c1 | inactive
CC(=O)O[C@H]1CC[C@@]2(C)C(=CC[C@@H]3[C@@H]2CC[C@]2(C)C(C(C)=O)=CC[C@@H]32)C1 | inactive
COc1ccc2nc(NC(=O)Nc3ccccc3)sc2c1 | 15.5 µM (active)
CCCCC(CC)COC(=O)COc1cc(Cl)c(Cl)cc1Cl (centres undefined) | 8.94 µM (active)
O=C1Nc2ccc([N+](=O)[O-])cc2C1=O | 35.5 µM (active)
Cc1nc(N)nc(N)c1-c1ccc(Cl)c(Cl)c1 | inactive
CC(C)OC(C)C | inactive
O=C(O[C@@H](C(=O)O)[C@@H](OC(=O)c1ccccc1)C(=O)O)c1ccccc1 | inactive
Cc1ccc([N+](=O)[O-])c(N)c1 | inactive
CCC(=O)c1ccc2c(c1)N(CCCN(C)C)c1ccccc1S2 | inactive
CCCCCCCOC(=O)CCC | inactive
OCc1c2ccccc2cc2ccccc12 | 22.5 µM (active)
CN(CCCN1c2ccccc2CCc2ccccc21)CC(=O)c1ccc(Cl)cc1 | 15.5 µM (active)
CCc1cc(Cl)c(OC)c(C(=O)NC[C@@H]2CCCN2CC)c1O | inactive
CCCCNC(=S)NCCCC | 71 µM (active)
